Reference: PubChem BioAssay AID1159580 (chemical genetic matrix, 2015)
“And” between values parts separate entries of the source, which are not always exact repeats. Equal entries are not always repeated. The whole screen tested about 5,500 compounds, of which about 2,000 (36%) were called active. Roughly 18% stayed inconclusive and do not appear here. Cut-off read from the data, not from the text of the source: active = normalized growth mostly below about 0.91 (no sharp cut-off); inconclusive = no clear call, values can overlap the other calls; inactive = mostly above about 0.92. The list shows a part of the results.

Test: chemical genetic growth profiling, strain panel (AID 1159580);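 note: tested at 20 µM; growth read once vehicle control cultures reached saturation at 30 °C; 1 = growth at the plate median or of vehicle wells; lower values mean less growth of the strain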
Settings: S. cerevisiae deletion strains, growth OD

Measured: normalized growth

COc1c(C)c2c(c(O)c1C/C=C(\C)CCC(=O)O)C(=O)OC2
inactive: locus YBR021W, strain FUR4, stronger effect = lower value 1.07 | locus YBR171W, strain sec66, stronger effect = lower value 0.945 | locus YBR229C, strain ROT2, stronger effect = lower value 0.973 | locus YDL005C, strain med2, stronger effect = lower value 0.915 | locus YDL101C, strain DUN1, stronger effect = lower value 0.95 | locus YDR150W, strain NUM1, stronger effect = lower value 0.997 | locus YDR195W, strain ref2 1.09 | locus YER110C, stronger effect = lower value 1.02 | locus YGL240W, strain doc1, stronger effect = lower value 0.95 | locus YGR252W, strain gcn5, stronger effect = lower value 1.01 | locus YIL073C, strain SPO22, stronger effect = lower value 0.794 | locus YJL134W, strain LCB3, stronger effect = lower value 0.976 | locus YJL168C, strain set2, stronger effect = lower value 0.979 | locus YJR043C, strain POL32, stronger effect = lower value 0.906
active: locus YAL013W, strain DEP1, stronger effect = lower value 0.84 | locus YAL021C, strain ccr4, stronger effect = lower value 0.556 | locus YAL026C, strain drs2, stronger effect = lower value 0.323 | locus YAL030W, strain snc1, stronger effect = lower value 0.621 | locus YBL061C, strain skt5, stronger effect = lower value 0.712 | locus YBR009C, strain hhf1, stronger effect = lower value 0.417 | locus YBR023C, strain chs3, stronger effect = lower value 0.602 | locus YBR231C, strain swc5, stronger effect = lower value 0.386 | locus YBR279W, strain paf1, stronger effect = lower value 0.613 | locus YCL011C, strain gbp2, stronger effect = lower value 0.47 | locus YCL016C, strain dcc1, stronger effect = lower value 0.518 | locus YCL029C, strain bik1, stronger effect = lower value 0.723 | locus YCL069W, strain vba3, stronger effect = lower value 0.395 | locus YCR088W, strain abp1, stronger effect = lower value 0.508 | locus YDL035C, strain GPR1, stronger effect = lower value 0.789 | locus YDL040C, strain nat1, stronger effect = lower value 0.758 | locus YDL074C, strain BRE1, stronger effect = lower value 0.498 | locus YDL134C, strain PPH21, stronger effect = lower value 0.876 | locus YDL185W, strain tfp1, stronger effect = lower value 0.185 | locus YDL192W, strain arf1, stronger effect = lower value 0.737 | locus YDR001C, strain nth1, stronger effect = lower value 0.604 | locus YDR069C, strain doa4, stronger effect = lower value 0.713 | locus YDR101C, strain arx1, stronger effect = lower value 0.668 | locus YDR137W, strain rgp1, stronger effect = lower value 0.345 | locus YDR159W, strain sac3, stronger effect = lower value 0.401 | locus YDR162C, strain NBP2, stronger effect = lower value 0.77 | locus YDR297W, strain sur2, stronger effect = lower value 0.664 | locus YDR318W, strain mcm21, stronger effect = lower value 0.625 | locus YDR334W, strain swr1, stronger effect = lower value 0.341 | locus YDR335W, strain msn5, stronger effect = lower value 0.549 | locus YDR388W, stronger effect = lower value 0.75 | locus YDR392W, strain spt3, stronger effect = lower value 0.0934 | locus YDR502C, strain sam2, stronger effect = lower value 0.666 | locus YEL003W, strain gim4, stronger effect = lower value 0.539 | locus YEL037C, strain rad23, stronger effect = lower value 0.451 | locus YEL061C, strain CIN8 (second series), stronger effect = lower value 0.368 | locus YEL061C, strain CIN8, stronger effect = lower value 0.863 | locus YER015W, strain faa2, stronger effect = lower value 0.667 | locus YER016W, strain bim1, stronger effect = lower value 0.761 | locus YER111C, strain swi4, stronger effect = lower value 0.662 | locus YER155C, strain BEM2 (second series), stronger effect = lower value 0.363 | locus YER155C, strain BEM2, stronger effect = lower value 0.781 | locus YER167W, strain BCK2, stronger effect = lower value 0.582 | locus YFR010W, strain ubp6, stronger effect = lower value 0.384 | locus YGL078C, strain dbp3, stronger effect = lower value 0.349 | locus YGL086W, strain mad1, stronger effect = lower value 0.759 | locus YGL167C, strain pmr1, stronger effect = lower value 0.666 | locus YGL173C, strain kem1, stronger effect = lower value 0.82 | locus YGL227W, strain vid30, stronger effect = lower value 0.494 | locus YGL248W, strain PDE1, stronger effect = lower value 0.861 | locus YGL253W, strain hxk2, stronger effect = lower value 0.437 | locus YGR078C, strain PAC10, stronger effect = lower value 0.808 | locus YGR135W, strain pre9, stronger effect = lower value 0.874 | locus YGR229C, strain SMI1, stronger effect = lower value 0.608 | locus YHR013C, strain ard1, stronger effect = lower value 0.533 | locus YHR027C, strain rpn1, stronger effect = lower value 0.699 | locus YHR079C, strain IRE1 (second series), stronger effect = lower value 0.536 | locus YHR079C, strain IRE1, stronger effect = lower value 0.165 | locus YHR094C, strain hxt1, stronger effect = lower value 0.734 | locus YHR129C, strain ARP1, stronger effect = lower value 0.869 | locus YHR142W, strain chs7, stronger effect = lower value 0.33 | locus YHR200W, strain rpn10, stronger effect = lower value 0.889 | locus YIL066C, strain RNR3, stronger effect = lower value 0.835 | locus YIL125W, strain kgd1, stronger effect = lower value 0.238 | locus YIR030C, strain dcg1, stronger effect = lower value 0.745 | locus YJL092W, strain hpr5, stronger effect = lower value 0.505 | locus YJL095W, strain BCK1 (second series), stronger effect = lower value 0.714 | locus YJL095W, strain BCK1, stronger effect = lower value 0.755 and 0.169 | locus YJL115W, strain asf1, stronger effect = lower value 0.593 | locus YJL129C, strain trk1, stronger effect = lower value 0.686 | locus YJL154C, strain vps35, stronger effect = lower value 0.596 | locus YJL164C, strain tpk1, stronger effect = lower value 0.469 | locus YJL166W, strain qcr8, stronger effect = lower value 0.641 | locus YJL187C, strain SWE1 (second series), stronger effect = lower value 0.749 | locus YJR066W, strain TOR1, stronger effect = lower value 0.0708 | locus YJR075W, strain HOC1, stronger effect = lower value 0.772
0.974 (inactive) and 0.154 (active): locus YHR030C, strain SLT2, stronger effect = lower value
